Measured values reported in the supplement of paper PMC10849652.
Of roughly 7,900 targets only a part is listed; those with a hit were picked by preference. About 0.6% of all pairs of compound and target were hits. Values without a mark were called inactive.

Tests used:
Assay in all cases: log2 fold change, soluble protein after heating vs DMSO (PISA); higher = thermal stabilisation; K562 cells, 10 uM, 30 min; active = over 0.2 and 3.5 SD of the protein, either way, in both replicates (recomputed)
[1] = compound: CC1=C(C=C(C=C1)NC(=O)C2=CC(=CC=C2)C(C)(C)C#N)NC3=CC4=C(C=C3)N=CN(C4=O)C
Method in brief: (§1)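 K562 cells (2×10^6 cells/mL) were treated with 10 μM compound for 30 min, and aliquots were heated for 3 min over 48°C-58°C. Pooled aliquots were extracted in PBS with 0.5% NP-40 at 4°C, and the supernatant after 21,000xg for 90 min was measured by TMTpro 16plex LC-MS/MS with channel sums equalised. Reported thermal stability, relative to control samples and from duplicates, is a log2 fold change.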

[2] = compound: CC1=C(C=C(C=C1)NC(=O)C2=CC(=CC=C2)N(C)C)NC(=O)C3=CC=C(C=C3)O
Method in brief: as §1

[3] = compound: CC1=CC=C(C=C1)SC2=C3C=C(SC3=CN=C2)C(=O)N
Method in brief: as §1

Nexturastat A = compound: CCCCN(Cc1ccc(C(=O)NO)cc1)C(=O)Nc1ccccc1 [Nexturastat A]
Method in brief: as §1

[4] = compound: CCCS(=O)(=O)Nc1ccc(F)c(C(=O)c2c[nH]c3ncc(Cl)cc23)c1F
Method in brief: as §1

givinostat = compound: CCN(CC)Cc1ccc2cc(COC(=O)Nc3ccc(C(=O)NO)cc3)ccc2c1 [givinostat]
Method in brief: as §1

[5] = compound: CC[C@@H]1C(=O)N(C)c2cnc(Nc3ccc(C(=O)NC4CCN(C)CC4)cc3OC)nc2N1C1CCCC1
Method in brief: as §1

volasertib = compound: CC[C@@H]1C(=O)N(C)c2cnc(Nc3ccc(C(=O)N[C@H]4CC[C@H](N5CCN(CC6CC6)CC5)CC4)cc3OC)nc2N1C(C)C [volasertib]
Method in brief: as §1

[6] = compound: CC[C@H](C)N1C=C(C2=C(C=C(C=C21)C3=CN=C(C=C3)N4CCNCC4)C(=O)NCC5=C(C=C(NC5=O)C)C)C
Method in brief: as §1

epoxomicin = compound: CC[C@H](C)[C@@H](C(=O)N[C@@H]([C@@H](C)O)C(=O)N[C@@H](CC(C)C)C(=O)[C@]1(CO1)C)NC(=O)[C@H]([C@@H](C)CC)N(C)C(=O)C [epoxomicin]
Method in brief: as §1

[7] = compound: CCn1c(C(=O)N(C2CC2)C2CC2)cc2c3c(ncn3C)c(Nc3cc(C)n(C)n3)nc21
Method in brief: as §1

[8] = compound: CCn1cc(-c2ccnc3[nH]c(-c4cccc(CN(C)C)c4)cc23)c(-c2ccc(NC(=O)N(C)C)cc2)n1
Method in brief: as §1

[9] = compound: CN1C2=C(C3=C1C(=O)N(N=C3)CC4=CC(=CC=C4)N)SC(=C2)S(=O)C
Method in brief: as §1

[10] = compound: CN1CCC(CNc2ccc3ncc(-c4cccc(OC(F)(F)F)c4)n3n2)CC1
Method in brief: as §1

[11] = compound: CC1=NC(=CC=C1)C2=C(N=C(N2)C(C)(C)C)C3=CC4=NC=CN=C4C=C3
Method in brief: as §1

vemurafenib = compound: CCCS(=O)(=O)Nc1ccc(F)c(C(=O)c2c[nH]c3ncc(-c4ccc(Cl)cc4)cc23)c1F [vemurafenib]
Method in brief: as §1

[12] = compound: CCCc1cc(C)[nH]c(=O)c1CNC(=O)c1cc(-c2ccnc(N3CCN(C)CC3)c2)cc2c1cnn2C(C)C
Method in brief: as §1

barasertib = compound: CCN(CCCOc1ccc2c(Nc3cc(CC(=O)Nc4cccc(F)c4)[nH]n3)ncnc2c1)CCOP(=O)(O)O [barasertib]
Method in brief: as §1

[13] = compound: CN(C)CC(=O)Nc1ccc2[nH]c(=O)c3ccccc3c2c1
Method in brief: as §1

rosiglitazone = compound: CN(CCOC1=CC=C(C=C1)C[C@H]2C(=O)NC(=O)S2)C3=CC=CC=N3 (racemic) [rosiglitazone]
Method in brief: as §1

Sequence of UniProt P40425 (P40425 whole entry, looked up): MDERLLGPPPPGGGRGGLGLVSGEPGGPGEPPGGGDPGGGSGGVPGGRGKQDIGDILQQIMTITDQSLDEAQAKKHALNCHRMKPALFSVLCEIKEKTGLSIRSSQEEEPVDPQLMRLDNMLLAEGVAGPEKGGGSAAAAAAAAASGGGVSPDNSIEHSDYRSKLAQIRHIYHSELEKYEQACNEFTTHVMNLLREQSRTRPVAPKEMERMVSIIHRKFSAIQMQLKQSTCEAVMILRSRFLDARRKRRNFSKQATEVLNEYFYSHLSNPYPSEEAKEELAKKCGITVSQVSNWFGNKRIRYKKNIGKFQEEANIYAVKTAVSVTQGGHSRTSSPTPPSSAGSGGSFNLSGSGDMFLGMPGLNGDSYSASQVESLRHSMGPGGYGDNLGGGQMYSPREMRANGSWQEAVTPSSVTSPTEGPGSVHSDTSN
Sequence of UniProt O95453 (O95453 whole entry, looked up): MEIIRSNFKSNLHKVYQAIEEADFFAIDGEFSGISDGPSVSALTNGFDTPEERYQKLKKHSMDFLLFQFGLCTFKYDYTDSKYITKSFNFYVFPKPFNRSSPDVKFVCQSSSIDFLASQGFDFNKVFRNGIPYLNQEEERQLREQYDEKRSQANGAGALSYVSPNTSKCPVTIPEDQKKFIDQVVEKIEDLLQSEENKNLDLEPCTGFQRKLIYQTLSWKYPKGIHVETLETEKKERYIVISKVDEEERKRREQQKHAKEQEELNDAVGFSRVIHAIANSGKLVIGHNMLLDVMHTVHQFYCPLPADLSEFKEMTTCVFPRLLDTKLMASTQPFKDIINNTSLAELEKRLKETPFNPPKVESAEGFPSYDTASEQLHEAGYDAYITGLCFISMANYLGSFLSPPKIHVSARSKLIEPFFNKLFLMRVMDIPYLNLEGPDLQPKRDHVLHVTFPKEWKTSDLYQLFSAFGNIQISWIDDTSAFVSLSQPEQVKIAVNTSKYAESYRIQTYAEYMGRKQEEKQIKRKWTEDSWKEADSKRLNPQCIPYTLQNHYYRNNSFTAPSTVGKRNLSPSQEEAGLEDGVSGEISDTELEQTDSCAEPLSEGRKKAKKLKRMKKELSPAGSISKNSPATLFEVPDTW
Sequence of UniProt Q8TCG2 (Q8TCG2 whole entry, looked up): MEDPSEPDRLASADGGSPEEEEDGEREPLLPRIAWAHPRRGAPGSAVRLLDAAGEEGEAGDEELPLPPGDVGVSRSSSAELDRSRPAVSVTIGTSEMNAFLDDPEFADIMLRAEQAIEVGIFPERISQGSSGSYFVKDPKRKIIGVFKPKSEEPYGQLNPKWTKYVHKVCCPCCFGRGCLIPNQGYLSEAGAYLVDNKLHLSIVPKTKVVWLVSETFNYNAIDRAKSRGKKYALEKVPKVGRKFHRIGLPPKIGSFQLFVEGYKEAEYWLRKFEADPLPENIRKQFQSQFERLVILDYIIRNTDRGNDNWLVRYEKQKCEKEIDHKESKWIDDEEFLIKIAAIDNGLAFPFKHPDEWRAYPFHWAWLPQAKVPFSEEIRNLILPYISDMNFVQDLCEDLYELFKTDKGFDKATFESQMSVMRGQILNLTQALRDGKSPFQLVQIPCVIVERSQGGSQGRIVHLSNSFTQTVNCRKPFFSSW
Sequence of UniProt Q9H5K3 (Q9H5K3 whole entry, looked up): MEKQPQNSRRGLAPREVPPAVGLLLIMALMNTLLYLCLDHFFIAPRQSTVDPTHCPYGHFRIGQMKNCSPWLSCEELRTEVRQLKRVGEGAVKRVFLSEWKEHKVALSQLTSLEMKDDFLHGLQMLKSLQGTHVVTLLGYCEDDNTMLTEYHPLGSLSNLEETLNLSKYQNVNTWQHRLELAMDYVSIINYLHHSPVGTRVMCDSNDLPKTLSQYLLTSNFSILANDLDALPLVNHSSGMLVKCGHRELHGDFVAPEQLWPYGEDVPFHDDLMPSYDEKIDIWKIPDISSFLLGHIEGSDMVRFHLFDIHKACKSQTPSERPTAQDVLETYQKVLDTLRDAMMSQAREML
Sequence of UniProt P14618 (P14618 whole entry, looked up): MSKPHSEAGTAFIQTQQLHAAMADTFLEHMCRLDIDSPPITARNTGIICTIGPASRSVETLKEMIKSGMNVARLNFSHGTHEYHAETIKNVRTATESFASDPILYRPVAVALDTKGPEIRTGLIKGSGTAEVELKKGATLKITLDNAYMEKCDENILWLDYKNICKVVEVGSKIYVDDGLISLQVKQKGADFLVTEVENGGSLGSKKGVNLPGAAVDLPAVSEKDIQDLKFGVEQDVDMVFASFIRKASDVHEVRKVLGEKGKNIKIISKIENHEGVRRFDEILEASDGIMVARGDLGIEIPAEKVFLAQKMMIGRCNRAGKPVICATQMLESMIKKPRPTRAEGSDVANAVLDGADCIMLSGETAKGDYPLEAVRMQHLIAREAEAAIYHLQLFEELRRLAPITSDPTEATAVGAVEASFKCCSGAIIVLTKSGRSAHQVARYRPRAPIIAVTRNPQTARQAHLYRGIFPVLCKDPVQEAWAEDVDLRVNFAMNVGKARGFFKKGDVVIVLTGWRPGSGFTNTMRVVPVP
Sequence of UniProt Q8N165 (Q8N165 whole entry, looked up): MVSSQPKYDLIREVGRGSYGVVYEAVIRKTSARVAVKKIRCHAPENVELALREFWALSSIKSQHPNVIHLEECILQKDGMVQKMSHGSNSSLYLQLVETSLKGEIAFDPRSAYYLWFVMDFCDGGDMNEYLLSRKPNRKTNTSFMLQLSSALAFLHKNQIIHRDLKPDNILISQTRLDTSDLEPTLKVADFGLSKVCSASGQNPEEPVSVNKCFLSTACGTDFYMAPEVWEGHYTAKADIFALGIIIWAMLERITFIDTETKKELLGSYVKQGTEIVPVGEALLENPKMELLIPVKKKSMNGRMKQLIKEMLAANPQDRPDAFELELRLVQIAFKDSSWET
Sequence of UniProt P05423 (P05423 whole entry, looked up): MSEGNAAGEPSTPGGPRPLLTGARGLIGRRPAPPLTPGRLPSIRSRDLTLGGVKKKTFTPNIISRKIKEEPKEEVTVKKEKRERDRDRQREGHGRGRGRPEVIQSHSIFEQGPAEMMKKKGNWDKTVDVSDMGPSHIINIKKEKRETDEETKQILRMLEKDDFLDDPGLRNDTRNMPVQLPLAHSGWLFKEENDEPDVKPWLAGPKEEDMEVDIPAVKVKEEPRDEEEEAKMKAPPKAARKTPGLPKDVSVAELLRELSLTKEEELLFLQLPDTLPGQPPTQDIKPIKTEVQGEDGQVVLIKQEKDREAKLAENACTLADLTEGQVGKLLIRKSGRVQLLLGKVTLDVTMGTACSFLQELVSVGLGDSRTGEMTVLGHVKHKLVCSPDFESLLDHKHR
Sequence of UniProt Q9H307 (Q9H307 whole entry, looked up): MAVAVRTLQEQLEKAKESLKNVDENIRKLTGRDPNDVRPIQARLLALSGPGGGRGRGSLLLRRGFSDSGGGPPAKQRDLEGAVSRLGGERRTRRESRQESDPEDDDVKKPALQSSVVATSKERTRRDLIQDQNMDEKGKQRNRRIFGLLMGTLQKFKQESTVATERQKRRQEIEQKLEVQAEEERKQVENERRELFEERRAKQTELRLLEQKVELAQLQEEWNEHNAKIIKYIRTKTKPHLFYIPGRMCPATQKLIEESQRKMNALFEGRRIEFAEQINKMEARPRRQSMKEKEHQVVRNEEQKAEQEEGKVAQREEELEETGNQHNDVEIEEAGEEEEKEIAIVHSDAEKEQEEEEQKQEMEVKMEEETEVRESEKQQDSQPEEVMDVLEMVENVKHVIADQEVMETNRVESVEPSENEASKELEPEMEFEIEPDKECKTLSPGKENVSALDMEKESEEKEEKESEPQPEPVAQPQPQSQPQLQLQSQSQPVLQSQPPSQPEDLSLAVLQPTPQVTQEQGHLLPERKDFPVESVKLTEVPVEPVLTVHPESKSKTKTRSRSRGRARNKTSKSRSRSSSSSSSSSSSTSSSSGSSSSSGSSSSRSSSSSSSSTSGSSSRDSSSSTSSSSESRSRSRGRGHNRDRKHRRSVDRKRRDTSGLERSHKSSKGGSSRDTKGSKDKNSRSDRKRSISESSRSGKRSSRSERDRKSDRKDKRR
Sequence of UniProt Q8N5Y8 (Q8N5Y8 whole entry, looked up): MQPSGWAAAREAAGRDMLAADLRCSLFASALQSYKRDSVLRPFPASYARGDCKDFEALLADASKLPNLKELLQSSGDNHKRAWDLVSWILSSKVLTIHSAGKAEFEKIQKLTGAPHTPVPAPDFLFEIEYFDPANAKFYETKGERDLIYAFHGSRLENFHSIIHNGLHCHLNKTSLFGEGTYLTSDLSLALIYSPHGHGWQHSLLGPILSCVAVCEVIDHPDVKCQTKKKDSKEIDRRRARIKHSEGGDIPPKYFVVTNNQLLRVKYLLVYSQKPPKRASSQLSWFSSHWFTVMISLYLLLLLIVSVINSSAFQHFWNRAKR
Sequence of UniProt Q9BZL4 (Q9BZL4 whole entry, looked up): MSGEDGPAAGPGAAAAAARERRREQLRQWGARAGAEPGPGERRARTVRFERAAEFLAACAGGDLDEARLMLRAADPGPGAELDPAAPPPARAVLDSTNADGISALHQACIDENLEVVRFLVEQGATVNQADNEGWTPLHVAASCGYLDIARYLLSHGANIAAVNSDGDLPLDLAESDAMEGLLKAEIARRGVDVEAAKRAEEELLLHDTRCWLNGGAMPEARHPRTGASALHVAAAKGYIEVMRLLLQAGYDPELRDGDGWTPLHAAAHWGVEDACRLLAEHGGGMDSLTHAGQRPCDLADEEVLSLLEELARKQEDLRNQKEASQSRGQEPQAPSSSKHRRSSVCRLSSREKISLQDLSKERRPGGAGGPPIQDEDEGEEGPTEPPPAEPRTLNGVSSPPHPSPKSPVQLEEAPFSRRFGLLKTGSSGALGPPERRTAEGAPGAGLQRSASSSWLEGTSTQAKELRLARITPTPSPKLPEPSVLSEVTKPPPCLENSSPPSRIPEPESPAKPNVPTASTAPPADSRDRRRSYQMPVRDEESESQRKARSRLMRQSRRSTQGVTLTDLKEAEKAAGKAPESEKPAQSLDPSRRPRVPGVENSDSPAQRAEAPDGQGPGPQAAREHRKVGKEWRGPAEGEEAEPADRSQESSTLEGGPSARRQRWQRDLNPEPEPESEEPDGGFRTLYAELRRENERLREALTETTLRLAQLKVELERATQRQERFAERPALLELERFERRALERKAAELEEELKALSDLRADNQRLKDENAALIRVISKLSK

Target	log2 fold change [1]	log2 fold change [2]	log2 fold change [3]	log2 fold change (Nexturastat A)	log2 fold change [4]	log2 fold change (givinostat)	log2 fold change [5]	log2 fold change (volasertib)	log2 fold change [6]	log2 fold change (epoxomicin)	log2 fold change [7]	log2 fold change [8]	log2 fold change [9]	log2 fold change [10]	log2 fold change [11]	log2 fold change (vemurafenib)	log2 fold change [12]	log2 fold change (barasertib)	log2 fold change [13]	log2 fold change (rosiglitazone)
POLB (UniProt P06746)	0.086	-0.211	0.009	0.189	0.178	-0.026	-0.127	-0.073	0.077	0.043	-0.078	0.111	0.016	-0.156						
PBX2 (UniProt P40425)	0.049	0.001	0.089	0.072	0.136	0.138		-0.251	0.025	0.123	-0.03	-0.009	-0.056	0.024	0.165	0.099	0.026	0.03	0.023	0.052
PARP16 isoform 3 (UniProt Q8N5Y8)	0.066		0.298 (active)	0.022	0.132	0.04	0.103	-0.025	0.067	0.029	0.006	-0.252 (active)	-0.008	0.096	0	-0.06	-0.016	0.032	0.061	0.09
PIK3CD (UniProt O00329)	0.042	0.079	0.018	-0.1	-0.156	-0.013	-0.069	-0.036		-0.076	-0.229		0		-0.04	-0.051		0.096	-0.059	0.288
PDIK1L (UniProt Q8N165)	-0.079	0.031	-0.265	-0.077	0	0.034	0.123	0.108	-0.056	-0.128	0.123		0.02		0.068	0.026	0.03	0.055	-0.028	-0.135
POLR2C (UniProt P19387)	-0.097	-0.058	0.038	0.126	0.066	0.042	0.059	-0.187	0.017	0.075	-0.035		-0.04		-0.011	0.021	-0.005	0.022	0.006	0.042
PRKD3 (UniProt O94806)	0.096	-0.052				-0.008					-0.033	-0.125	-0.002	-0.418	-0.012	0.294	0.115	0.086	0.059	0.192
PNN (UniProt Q9H307)	-0.101	0.084	0.003	0.03	0.04	0.121	0.248	-0.039	-0.077	-0.07	-0.052	0.021	0.067	-0.042	0.011		0.004	0.027		0.003
PKM isoform 2 (UniProt P14618)	-0.13	-0.082	0.049	0.267	0.094		0	0.091	0.018	0.29		-0.006	-0.184	-0.046	0.033	0.088	0.056	-0.005	0.053	-0.1
PARN (UniProt O95453)	-0.038	-0.004	0.004	-0.069	0.043	0.059	-0.146	-0.401 (active)	0.059	0.051	-0.021	-0.076	-0.057	-0.196	0.013	0	-0.058	0.057	0.017	0.017
POLR3D (UniProt P05423)	-0.078	0.014	-0.01	0.153	0.055	0.065		-0.394 (active)	0.107	-0.066	-0.06	0.032	0.61	-0.035	-0.023	0.03	0.104	0.098	0.018	-0.005
POLA2 (UniProt Q14181)	0.073	0.044	-0.037	-0.011	0.048	0.021	-0.114	-0.328 (active)	0.051	0.022	-0.008	-0.109	-0.057	-0.22	0.061	0.034	-0.02	0.021	0.1	0.061
PTPA (UniProt A6PVN8)	0.062	-0.128	-0.15	-0.038	-0.11	-0.857 (active)	0.051	-0.041	-0.03	0.053	0.099	0.047	0.069	0.011		-0.065	0.038	0.01	0.016	-0.105
POMP (UniProt Q9Y244)	0.024	0.075	-0.069	0.145	-0.023	-0.045	0.097	-0.049	0.008	0.581 (active)	-0.005	0.021	-0.02	-0.004	0.076	-0.023	0.016	0.054	-0.018	-0.059
PSMC4 (UniProt P43686)	0.016	0.013	-0.049	0.03	-0.083	-0.059	0.033	0.2	-0.021	-0.379 (active)	-0.02	0.086	0.033	0.06	-0.036	-0.066	0.084	-0.042	-0.033	-0.021
PPP1R12C (UniProt Q9BZL4)	-0.048	0.027	0.124	0.154	0.265	0.089	0.029	-0.027	0.204	-0.102	-0.094	-0.116	0.013	0.029		-0.023	0.04	0.112	-0.03	-0.031
POMK (UniProt Q9H5K3)	0.029	-0.018	0.028	-0.01	0.041	0.002	-0.079	-0.093	0.014	-0.05	0.054	0.054	0.023	-0.082	0	0.04	0	0.11	-0.007	0.012
PI4K2B (UniProt Q8TCG2)	-0.082	-0.002				0.019	-0.147		-0.039		-0.057	0.045	0.079	-0.1	-0.013	0.059	0.144	0.146	-0.024	0.004
